Data taken from PubChem BioAssay (NCI).
Compounds without any hit were thinned out: in the full panel of roughly 79,000, 15% have a hit. A number with no mark means an inactive call. Active and inactive are the calls of the source. Rule as the data show it: active = growth inhibition above about 70%; inactive = the rest.

Key:
[1] = NCI Yeast Anticancer Drug Screen. Data for the rad52 strain (AID 147);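 also: 0% = growth of vehicle-treated control cultures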; settings: S. cerevisiae rad52 mutant growth inhibition, stronger effect = higher value
Summary of the method: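 DNA repair-defective yeast; compound exposure; growth scored against vehicle controls.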

[2] = NCI Yeast Anticancer Drug Screen. Data for the wt1 strain (AID 149);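 also: 0% = growth of vehicle-treated wt1 cultures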; settings: S. cerevisiae wt1 strain (SPY 50644) growth inhibition, stronger effect = higher value
Summary of the method: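 Using yeast strain wt1, compound-induced growth inhibition was determined against vehicle-treated cultures.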

[3] = NCI Yeast Anticancer Drug Screen. Data for the rad50EPP+ strain (AID 151);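 also: 0% = growth of vehicle-treated control cultures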; settings: S. cerevisiae rad50 mutant strain, stronger effect = higher value
Summary of the method: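 rad50EPP+ yeast treated with test compounds. Readout: growth vs vehicle control.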

[4] = NCI Yeast Anticancer Drug Screen. Data for the mgt1 strain (AID 153); settings: S. cerevisiae mgt1 mutant growth inhibition, stronger effect = higher value
Summary of the method: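 Growth inhibition relative to vehicle controls was scored for the mgt1 yeast strain after compound exposure.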

[5] = NCI Yeast Anticancer Drug Screen. Data for the rad50 strain (AID 155);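 also: 0% = growth of vehicle-only cultures of the same strain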; settings: S. cerevisiae rad50 strain growth inhibition, stronger effect = higher value
Summary of the method: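 Relative growth inhibition (compound vs vehicle) was measured in yeast with a defined repair-gene alteration.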

[6] = NCI Yeast Anticancer Drug Screen. Data for the mec2-1 strain (AID 157); settings: S. cerevisiae mec2-1 strain, stronger effect = higher value
Summary of the method: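 Growth inhibition is read against vehicle-treated controls after compound exposure of the mec2-1 yeast strain, which is defective in DNA damage repair or cell cycle control.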

[7] = NCI Yeast Anticancer Drug Screen. Data for the rad14 strain (AID 159);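 also: 0% = growth of vehicle-treated control cultures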; settings: S. cerevisiae rad14 strain growth inhibition, stronger effect = higher value
Summary of the method: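 Screen for anticancer potential: a yeast strain altered in DNA damage repair is grown with compound, and reduced growth is quantified against vehicle controls.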

[8] = NCI Yeast Anticancer Drug Screen. Data for the sgs1 mgt1 strain (AID 161);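 also: 0% = growth of cultures given vehicle only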; settings: S. cerevisiae sgs1 mgt1 strain, stronger effect = higher value
Summary of the method: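 Yeast cells carrying a defined DNA-repair defect were exposed to test compounds. Growth inhibition was measured relative to vehicle-treated controls.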

[9] = NCI Yeast Anticancer Drug Screen. Data for the CLN2oe strain (AID 163);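 also: 0% = growth of vehicle-only control cultures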; settings: S. cerevisiae CLN2oe strain, stronger effect = higher value
Summary of the method: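 Compound-treated yeast; growth vs vehicle ctrl = % inhibition. Genetically altered strain (cell-cycle control).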

[10] = NCI Yeast Anticancer Drug Screen. Data for the cln2 rad14 strain (AID 165);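 also: 0% = growth equal to vehicle treated cultures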; settings: S. cerevisiae cln2 rad14 strain, stronger effect = higher value
Summary of the method: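 Growth inhibition, relative to vehicle-treated controls, is the read-out. The test organism is a yeast strain with defined genetic alterations, cln2 rad14.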

[11] = NCI Yeast Anticancer Drug Screen. Data for the bub3 strain (AID 167); settings: S. cerevisiae bub3 mutant strain, stronger effect = higher value
Summary of the method: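 Screening used yeast with an engineered genetic alteration affecting cell cycle control. Compound-exposed cultures were compared with vehicle cultures, and reduced growth was taken as inhibition.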

[12] = NCI Yeast Anticancer Drug Screen. Data for the wt2 strain (AID 169);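 also: 0% = growth of vehicle-treated yeast cultures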; settings: S. cerevisiae wt2 strain growth inhibition, stronger effect = higher value
Summary of the method: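 Compound exposure of yeast; growth compared with vehicle controls; inhibition reported.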

[13] = NCI Yeast Anticancer Drug Screen. Data for the mlh1 strain (AID 171);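 also: 0% = growth of vehicle-treated control cultures of the same strain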; settings: S. cerevisiae mlh1 strain growth inhibition, stronger effect = higher value
Summary of the method: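 Compounds are applied to a genetically altered yeast strain, and its growth is compared with that of vehicle-treated cultures to give percent inhibition.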

[14] = NCI Yeast Anticancer Drug Screen. Data for the sgs1 strain (AID 173);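 also: 0% = growth of vehicle-only control cultures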; settings: S. cerevisiae sgs1 mutant, stronger effect = higher value
Summary of the method: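 Compounds applied to genetically altered yeast; growth compared with vehicle-treated cultures to give % inhibition.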

[15] = NCI Yeast Anticancer Drug Screen. Data for the mlh1 rad18 strain (AID 175); settings: S. cerevisiae mlh1 rad18 strain growth inhibition, stronger effect = higher value
Summary of the method: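 Cells of a genetically altered yeast strain, deficient in DNA damage repair, were treated with compound. Their growth was then compared with that of vehicle-treated cultures to give inhibition.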

[16] = NCI Yeast Anticancer Drug Screen. Data for the rad18 strain (AID 177); settings: S. cerevisiae rad18 mutant growth inhibition, stronger effect = higher value
Summary of the method: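 Compounds are applied to a repair-deficient yeast strain, and growth is compared with that of vehicle-treated cultures to give percent inhibition.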

[17] = at 5.0 µM (retest, dose inferred, filed as 0.5)
[18] = at 50.0 µM (retest, dose inferred, filed as 5.0)

NCCc1ccc(OCc2ccccc2)c(OCc2ccccc2)c1
growth inhibition ([1]; at 1.2 µM): -8%
growth inhibition ([1]; at 3.7 µM): -5%
growth inhibition ([1]; at 11.0 µM): -6%
growth inhibition ([1]; at 33.0 µM): 72% (active)
growth inhibition ([1]; at 100.0 µM): 92% (active)
growth inhibition ([2]; at 1.2 µM): 0%
growth inhibition ([2]; at 3.7 µM): -6%
growth inhibition ([2]; at 11.0 µM): -28%
growth inhibition ([2]; at 33.0 µM): 74% (active)
growth inhibition ([2]; at 100.0 µM): 97% (active)
growth inhibition ([3]; at 1.2 µM): -15%
growth inhibition ([3]; at 3.7 µM): -9%
growth inhibition ([3]; at 11.0 µM): -19%
growth inhibition ([3]; at 33.0 µM): 11%
growth inhibition ([3]; at 100.0 µM): 83% (active)
growth inhibition ([4]; at 1.2 µM): 2%
growth inhibition ([4]; at 3.7 µM): 13%
growth inhibition ([4]; at 11.0 µM): 56%
growth inhibition ([4]; at 33.0 µM): 97% (active)
growth inhibition ([4]; at 100.0 µM): 98% (active)
growth inhibition ([5]; at 1.2 µM): 16%
growth inhibition ([5]; at 3.7 µM): 17%
growth inhibition [5, 17]: 43%
growth inhibition ([5]; at 11.0 µM): 35%
growth inhibition ([5]; at 33.0 µM): 90% (active)
growth inhibition [5, 18]: 90% (active)
growth inhibition ([5]; at 50.0 µM): 91.7% (active)
growth inhibition ([5]; at 100.0 µM): 96% (active)
growth inhibition ([6]; at 1.2 µM): 0%
growth inhibition ([6]; at 3.7 µM): 3%
growth inhibition [6, 17]: 35%
growth inhibition ([6]; at 11.0 µM): 8%
growth inhibition ([6]; at 33.0 µM): 92% (active)
growth inhibition [6, 18]: 96% (active)
growth inhibition ([6]; at 50.0 µM): 91.5% (active)
growth inhibition ([6]; at 100.0 µM): 98% (active)
growth inhibition ([7]; at 1.2 µM): -27%
growth inhibition ([7]; at 3.7 µM): -21%
growth inhibition ([7]; at 11.0 µM): -3%
growth inhibition ([7]; at 33.0 µM): 94% (active)
growth inhibition ([7]; at 100.0 µM): 97% (active)
growth inhibition [8, 17]: -16%
growth inhibition [8, 18]: 97% (active)
growth inhibition ([9]; at 1.2 µM): -1%
growth inhibition ([9]; at 3.7 µM): 3%
growth inhibition ([9]; at 11.0 µM): -5%
growth inhibition ([9]; at 33.0 µM): 41%
growth inhibition ([9]; at 100.0 µM): 97% (active)
growth inhibition [10, 17]: 36%
growth inhibition [10, 18]: 82% (active)
growth inhibition ([11]; at 1.2 µM): 12%
growth inhibition ([11]; at 3.7 µM): 20%
growth inhibition [11, 17]: -17%
growth inhibition ([11]; at 11.0 µM): 35%
growth inhibition ([11]; at 33.0 µM): 87% (active)
growth inhibition [11, 18]: 92% (active)
growth inhibition ([11]; at 100.0 µM): 96% (active)
growth inhibition ([12]; at 1.2 µM): -15%
growth inhibition ([12]; at 3.7 µM): -12%
growth inhibition ([12]; at 11.0 µM): 37%
growth inhibition ([12]; at 33.0 µM): 95% (active)
growth inhibition ([12]; at 100.0 µM): 97% (active)
growth inhibition ([13]; at 1.2 µM): -38%
growth inhibition ([13]; at 3.7 µM): -12%
growth inhibition ([13]; at 11.0 µM): 43%
growth inhibition ([13]; at 33.0 µM): 95% (active)
growth inhibition ([13]; at 100.0 µM): 96% (active)
growth inhibition ([14]; at 1.2 µM): -8%
growth inhibition ([14]; at 3.7 µM): -5%
growth inhibition ([14]; at 11.0 µM): 51%
growth inhibition ([14]; at 33.0 µM): 95% (active)
growth inhibition ([14]; at 100.0 µM): 96% (active)
growth inhibition [15, 17]: 24%
growth inhibition [15, 18]: 96% (active)
growth inhibition ([15]; at 50.0 µM): 90.2% (active)
growth inhibition ([16]; at 1.2 µM): 2%
growth inhibition ([16]; at 3.7 µM): 15%
growth inhibition ([16]; at 11.0 µM): 45%
growth inhibition ([16]; at 33.0 µM): 91% (active)
growth inhibition ([16]; at 100.0 µM): 94% (active)

C/C(CCl)=N/NC1=NC(c2ccccc2Cl)P(=O)(NCCCNP2(=O)SC(N/N=C(/C)CCl)=NC2c2ccccc2Cl)S1 (stereo not given)
growth inhibition ([1]; at 1.2 µM): -2%
growth inhibition ([1]; at 3.7 µM): -2%
growth inhibition ([1]; at 11.0 µM): -2%
growth inhibition ([1]; at 33.0 µM): 5%
growth inhibition ([1]; at 100.0 µM): 8%
growth inhibition ([2]; at 1.2 µM): 3%
growth inhibition ([2]; at 3.7 µM): -4%
growth inhibition ([2]; at 11.0 µM): -5%
growth inhibition ([2]; at 33.0 µM): -3%
growth inhibition ([2]; at 100.0 µM): -1%
growth inhibition ([3]; at 1.2 µM): 0%
growth inhibition ([3]; at 3.7 µM): 2%
growth inhibition ([3]; at 11.0 µM): 10%
growth inhibition ([3]; at 33.0 µM): 43%
growth inhibition ([3]; at 100.0 µM): 33%
growth inhibition ([5]; at 1.2 µM): 4%
growth inhibition ([5]; at 3.7 µM): 4%
growth inhibition [5, 17]: -21%
growth inhibition ([5]; at 11.0 µM): 23%
growth inhibition ([5]; at 33.0 µM): 38%
growth inhibition [5, 18]: 8%
growth inhibition ([5]; at 50.0 µM): 96% (active)
growth inhibition ([5]; at 100.0 µM): 34%
growth inhibition ([6]; at 1.2 µM): -4%
growth inhibition ([6]; at 3.7 µM): -4%
growth inhibition [6, 17]: -12%
growth inhibition ([6]; at 11.0 µM): -6%
growth inhibition ([6]; at 33.0 µM): -5%
growth inhibition [6, 18]: 2%
growth inhibition ([6]; at 50.0 µM): 96.3% (active)
